# “And” between values parts separate entries of the source, which are not always exact repeats. Identical values can stand only once. The panel holds about 79,000 compounds, 15% with a hit somewhere; the sample as a whole holds those more often. Some compounds were tested as several samples or in several runs, with calls that do not always agree. The source made the active and inactive calls. Cut-off read from the data, not from the text of the source: active = growth inhibition above about 70%; inactive = the rest.
# What was measured:
# [1] = NCI Yeast Anticancer Drug Screen. Data for the rad50 strain (AID 155);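 note: 0% = growth of vehicle-only cultures of the same strain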; details: S. cerevisiae rad50 strain growth inhibition, stronger effect = higher value
# Summary of the method: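 DNA repair mutant yeast, compound exposure, growth read-out; inhibition is taken relative to vehicle.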
# [2] = NCI Yeast Anticancer Drug Screen. Data for the mec2-1 strain (AID 157); details: S. cerevisiae mec2-1 strain, stronger effect = higher value
# Summary of the method: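 Readout is yeast growth inhibition, normalised to vehicle-treated controls, in the mec2-1 strain exposed to compound.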
# [3] = NCI Yeast Anticancer Drug Screen. Data for the sgs1 mgt1 strain (AID 161);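 note: 0% = growth of cultures given vehicle only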; details: S. cerevisiae sgs1 mgt1 strain, stronger effect = higher value
# Summary of the method: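 Percent growth inhibition was derived by comparing compound-exposed mutant yeast with vehicle-exposed cultures. The strain carries alterations in DNA damage repair.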
# [4] = NCI Yeast Anticancer Drug Screen. Data for the cln2 rad14 strain (AID 165);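 note: 0% = growth equal to vehicle treated cultures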; details: S. cerevisiae cln2 rad14 strain, stronger effect = higher value
# Summary of the method: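 Relative to vehicle controls, growth inhibition of compound-treated cln2 rad14 yeast was recorded.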
# [5] = NCI Yeast Anticancer Drug Screen. Data for the bub3 strain (AID 167); details: S. cerevisiae bub3 mutant strain, stronger effect = higher value
# Summary of the method: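 In this screen, a yeast mutant lacking normal mitotic checkpoint function is challenged with compound. Relative growth versus vehicle gives the inhibition value.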
# [6] = NCI Yeast Anticancer Drug Screen. Data for the mlh1 rad18 strain (AID 175); details: S. cerevisiae mlh1 rad18 strain growth inhibition, stronger effect = higher value
# Summary of the method: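 Test agents were incubated with a yeast strain of defined genotype (DNA damage repair defect). Inhibition of growth was derived by comparison with vehicle-exposed cultures.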
# [7] = at 5.0 µM (retest, dose inferred, filed as 0.5)
# [8] = at 50.0 µM (retest, dose inferred, filed as 5.0)
Structure (SMILES),"growth inhibition [1, 7]","growth inhibition [1, 8]",growth inhibition ([1]; at 50.0 µM),"growth inhibition [2, 7]","growth inhibition [2, 8]",growth inhibition ([2]; at 50.0 µM),"growth inhibition [3, 7]","growth inhibition [3, 8]",growth inhibition ([3]; at 50.0 µM),"growth inhibition [4, 7]","growth inhibition [4, 8]",growth inhibition ([4]; at 50.0 µM),"growth inhibition [5, 7]","growth inhibition [5, 8]",growth inhibition ([5]; at 50.0 µM),"growth inhibition [6, 7]","growth inhibition [6, 8]",growth inhibition ([6]; at 50.0 µM)
CCC[CH2][Sn]1([CH2]CCC)[O]C(=O)C(C(C)C)N=Cc2ccccc2[O]1 (configuration not stated),15% (inactive),15% (inactive),89.8% (active),17% (inactive),17% (inactive),93% (active),12% (inactive),12% (inactive),90.8% (active),7% (inactive),7% (inactive),91.6% (active),-4% (inactive),-4% (inactive),90.8% (active),-2% (inactive),-2% (inactive),88.5% (active)
CCOC(=O)N(C(=O)c1ccc([As]=O)cc1)C(=O)c1ccc([As]=O)cc1 (configuration not stated),8% (inactive),98% (active),99.2% (active),5% (inactive),99% (active),99.3% (active),10% (inactive),100% (active),99.5% (active),-4% (inactive),99% (active),99% (active),11% (inactive),99% (active),89.3% (active),6% (inactive),99% (active),98.7% (active)
[CH3][Sn]([CH3])([Cl])[c]1cc[c]([Sn]([CH3])([CH3])[Cl])cc1,26% (inactive),84% (active),78% (active),-1% (inactive),50% (inactive),72.5% (active),6% (inactive),80% (active),85.5% (active),11% (inactive),63% (inactive),77% (active),10% (inactive),80% (active),81.3% (active),20% (inactive),87% (active),80.2% (active)
ClCCN(CCCl)c1ccc(C2N(Cc3ccc(Cl)cc3)CCCN2Cc2ccc(Cl)cc2)cc1,11% (inactive),56% (inactive),98.5% (active),10% (inactive),39% (inactive),98.5% (active),16% (inactive),68% (inactive),98.8% (active),4% (inactive),24% (inactive),94.9% (active),7% (inactive),35% (inactive),98.8% (active),33% (inactive),94% (active),98.4% (active)
O=C(N/N=C/c1ccc(F)cc1)c1ccc(N(CCCl)CCCl)cc1,-7% (inactive),-5% (inactive),38.9% (inactive),-12% (inactive),-11% (inactive),18.2% (inactive),-20% (inactive),2% (inactive),56.8% (inactive),-26% (inactive),-34% (inactive),25.2% (inactive),-3% (inactive),3% (inactive),27.8% (inactive),-3% (inactive),-8% (inactive),59.3% (inactive)
C[CH2][Sn]([CH2]C)([S]CCS(=O)(=O)O)[S]CCS(=O)(=O)O (tested in a mixture with another compound),18% (inactive),26% (inactive),53.9% (inactive),17% (inactive),46% (inactive),45.8% (inactive),-22% (inactive),54% (inactive),27.3% (inactive),-10% (inactive),67% (inactive),19% (inactive),-1% (inactive),66% (inactive),17.6% (inactive),16% (inactive),32% (inactive),-25.9% (inactive)
CN1CC(C(=O)NC2(C)OC3(O)C4CCCN4C(=O)C(Cc4ccccc4)N3C2=O)C=C2c3cccc4[nH]cc(c34)CC21 (configuration not stated),26% (inactive) and -4% (inactive),35% (inactive) and 23% (inactive),8.55% (inactive) and 49.2% (inactive),6% (inactive) and -1% (inactive),14% (inactive) and 29% (inactive),6.75% (inactive) and 70.6% (active),4% (inactive) and -2% (inactive),12% (inactive) and 50% (inactive),-9.3% (inactive) and 61.7% (inactive),-15% (inactive) and 1% (inactive),22% (inactive) and 15% (inactive),-11.6% (inactive) and 40.9% (inactive),-24% (inactive) and 2% (inactive),4% (inactive) and 30% (inactive),8.25% (inactive) and 57% (inactive),2% (inactive) and -3% (inactive),33% (inactive) and 65% (inactive),51.1% (inactive) and 73% (active)
[Br][Hg][CH2]COC[CH2][Hg][Br],95% (active),99% (active),99.4% (active),98% (active),100% (active),99.6% (active),98% (active),51% (inactive),99.5% (active),83% (active),99% (active),98.8% (active),96% (active),99% (active),99% (active),95% (active),99% (active),99.1% (active)
COC12C(COC(C)=O)C3=C(C(=O)C(C)=C(N4CCCCC4)C3=O)N1CC1NC12 (configuration not stated),93% (active),97% (active),89.5% (active),96% (active),95% (active),91.7% (active),79% (active),97% (active),90.5% (active),93% (active),97% (active),86.6% (active),67% (inactive),96% (active),88% (active),98% (active),97% (active),90% (active)
